# Reference: PubChem BioAssay (NCATS)
# Records with an inconclusive call do not appear. Activity calls are given as the source filed them. The call rests on the fitted dose curve; in most records, active means well fitted cell-killing curve with a large enough effect; inconclusive means small, poorly fitted or top-dose-only effect, or effect the other way; inactive means no such curve, though single readings can be large or run the other way. Starred links: 1 amine or outer side, 2 acyl side, 3 side chain; linkers in the order of their positions; H or OH if unused. Positions of bridges follow the written chain, without caps; N, C: chain ends. Non-standard residues stand in square brackets, D forms with d. Residues, ends and D or L forms follow the SMILES beside them. Chains are numbered I, II in the order given. Actinocin(9to1) = Cc1c2oc3c(C)ccc(C(=O)[*:1])c3nc-2c(C(=O)[*:2])c(N)c1=O; NMeV = CN[CH](C(=O)O)C(C)C; Sar = CNCC(=O)O
# Assay: Quantitative High-Throughput drug screen in 47 multiple myeloma cell lines against the NCATS MIPE library collection: KMS11_JCRBsus cell viability assay (AID 1919873); further: nearly all actives have a fitted effect of over 50% in size
# Details: KMS11 myeloma viability, CellTiter-Glo ATP luminescence, 48 h; series mostly up to 45.8 µM
# Procedure, shortened: (§1)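 ATP-based luminescence (CellTiter-Glo, 5 min RT incubation) quantified surviving cells following two days' treatment with MIPE 4.0 agents at 37 °C, 5% CO2.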
# Potency means the concentration at half of the fitted maximal effect.
row,Structure (SMILES),Potency
1,CCC(C=C[C@@H]1OC(=O)C=C[C@H]1C)=C[C@H](C)CC=CC(C)=C[C@@H](C)C(=O)[C@@H](C)[C@H](O)[C@@H](C)CC(C)=CC(=O)O,13.9 nM (active)
2,CC(C)C[C@H](NC(=O)CNC(=O)c1cc(Cl)ccc1Cl)B1OC(=O)CC(CC(=O)O)(C(=O)O)O1 (stereo not given in full),41.8 nM (active)
3,COc1cc2c(cc1OC)[C@@H]1C(=O)c3ccc4c(c3O[C@@H]1CO2)C=CC(C)(C)O4,41.8 nM (active)

# Assay: Quantitative High-Throughput drug screen in 47 multiple myeloma cell lines against the NCATS MIPE library collection: KMS28BM_JCRB cell viability assay (AID 1919874); further: nearly all actives have a fitted effect of over 35% in size
# Details: CellTiter-Glo ATP, 48 h; series mostly up to 45.8 µM
# Procedure, shortened: as §1
row,Structure (SMILES),Potency
1,CCc1ccc(C(=O)Nc2cc(CN3CCN(C)CC3)cc(C(F)(F)F)c2)cc1C#Cc1cnc2ccnn2c1,4180 nM (active)
2,C=CC[C@@H]1C=C(C)C[C@H](C)C[C@H](OC)[C@H]2O[C@@](O)(C(=O)C(=O)N3CCCC[C@H]3C(=O)O[C@H](C(C)=C[C@@H]3CC[C@H](O)[C@H](OC)C3)[C@@H](C)[C@@H](O)CC1=O)[C@@H](C)C[C@@H]2OC,833 nM (active)
3,CO[C@@H]1[C@@H](O)[C@H](O)[C@@H](n2c3c(Cl)cccc3c3c4c(c5c6cccc(Cl)c6[nH]c5c32)C(=O)NC4=O)O[C@@H]1CO,935 nM (active)
4,Cc1cc(O)c2c(c1)C(=O)c1cccc(O)c1C2=O,inactive
5,C[C@H](NC(=O)C(C#N)=Cc1cccc(Br)n1)c1ccccc1,7430 nM (active)
6,Cn1cnc(=N)c2[nH]cnc21,46.9 nM (active)
7,CC(C)N1[N]C(=C2C=c3cc(O)ccc3=N2)c2c(N)ncnc21,1320 nM (active)
8,COc1cccc2c1C(=O)c1c(O)c3c(c(O)c1C2=O)C[C@@](O)(C(=O)CO)C[C@@H]3O[C@H]1C[C@H](N)[C@@H](O)[C@H](C)O1,418 nM (active)
9,COc1cc(C=CC(=O)CC(=O)C=Cc2ccc(O)c(OC)c2)ccc1O,10800 nM (active)
10,CCC[C@H]1C[C@H](C(=O)N[C@@H]([C@@H]2O[C@@H](SC)[C@@H](O)[C@@H](O)[C@@H]2O)[C@H](C)Cl)N(C)C1,inactive
11,C=CC(=O)Nc1ccc2ncnc(Nc3ccc(OCc4cccc(F)c4)c(Cl)c3)c2c1,132 nM (active)
12,OCc1ccccc1O[C@@H]1O[C@H](CO)[C@H](O)[C@H](O)[C@H]1O,inactive
13,Cn1cc(C2=C(c3c4n(c5ccccc35)CCC(CN)C4)C(=O)NC2=O)c2ccccc21 (stereo not given),10500 nM (active)
14,O=C(Nc1cccc(Nc2ncc(Br)c(NCCc3cnc[nH]3)n2)c1)N1CCCC1,18700 nM (active)
15,C=CCNc1c(O)cc2c(O)c1C[C@@H](C)C[C@H](OC)[C@@H](O)[C@@H](C)C=C(C)[C@H](OC(N)=O)[C@@H](OC)C=CC=C(C)C(=O)N2,935 nM (active)
16,C[C@@H]1CC[C@@]2(OC1)OC1CC3C4CC=C5CC(O)CCC5(C)C4CCC3(C)C1[C@@H]2C (stereo not given in full),inactive
17,CCS(=O)(=O)Nc1ccc2[nH]c(O)c(C(=Nc3ccc(CN4CCCCC4)cc3)c3ccccc3)c2c1,132 nM (active)
18,CCN(CC)CCNC(=O)c1c(C)[nH]c(C=C2C(=O)Nc3ccc(F)cc32)c1C,5400 nM (active)
19,COC1=C2C[C@@H](C)C[C@H](OC)[C@@H](O)[C@@H](C)C=C(C)[C@H](OC(N)=O)[C@@H](OC)C=CC=C(C)C(=O)NC(=CC1=O)C2=O,93.5 nM (active)

row,Structure (SMILES),Potency
1,NC(=NCCCCCCN=C(N)N=C(N)Nc1ccc(Cl)cc1)N=C(N)Nc1ccc(Cl)cc1,18700 nM (active)
2,Nc1nc(N)c2nc(-c3cccc(O)c3)c(-c3cccc(O)c3)nc2n1,20900 nM (active)
3,CC(C)C[C@H](NC(=O)[C@@H](NC(=O)c1cccc(-c2ccccc2)n1)[C@@H](C)O)B(O)O,14.8 nM (active)
4,C#C[C@]1(O)CC[C@@H]2[C@@H]3CCC4=CC(=O)CC[C@@H]4[C@H]3CC[C@@]21CC,inactive
5,CC(=O)O[C@@]12CO[C@H]1C[C@H](O)[C@@]1(C)C(=O)[C@H](O)C3=C(C)[C@@H](OC(=O)C(O)[C@@H](NC(=O)OC(C)(C)C)c4ccccc4)C[C@@](O)([C@@H](OC(=O)c4ccccc4)[C@@H]21)C3(C)C (stereo not given in full),inactive
6,C[C@H](NCc1ccc(OCc2cccc(F)c2)cc1)C(N)=O,5900 nM (active)
7,C[C@@]12C(=O)OC(=O)[C@@]1(C)C1CCC2O1,1050 nM (active)
8,"Cc1c2oc3c(C)ccc(C(=O)NC4C(=O)NC(C(C)C)C(=O)N5CCCC5C(=O)N(C)CC(=O)N(C)C(C(C)C)C(=O)OC4C)c3nc-2c(C(=O)NC2C(=O)NC(C(C)C)C(=O)N3CCCC3C(=O)N(C)CC(=O)N(C)C(C(C)C)C(=O)OC2C)c(N)c1=O (stereo not given) (I: TVP[Sar][NMeV] / II: TVP[Sar][NMeV]; ester I:1-I:C, II:1-II:C; linker I:N-II:N via Actinocin(9to1); configuration not given here)",inactive
9,CC(C)c1cnn2c(NCc3ccccc3)cc(NCCCCCCN)nc12,20900 nM (active)
10,CC(C=CC(=O)NO)=C[C@@H](C)C(=O)c1ccc(N(C)C)cc1,187 nM (active)
11,CN1[C@H]2CC(OC(=O)[C@@H](CO)c3ccccc3)C[C@H]1[C@H]1O[C@H]12 (stereo not given in full),inactive
12,c1ccc(CNc2nc(NCc3ccccc3)c3ccccc3n2)cc1,11800 nM (active)
13,CN(C)c1ccc2cc(C(=O)N[C@@H](CCCN=C(N)CCl)C(=O)NCc3ccccc3)ccc2c1,7430 nM (active)
14,COc1cccc2c1C(=O)c1c(O)c3c(c(O)c1C2=O)C[C@@](O)(C(=O)CO)C[C@H]3O[C@H]1C[C@H](N)[C@H](O)[C@H](C)O1,296 nM (active)
15,CCC(C(=O)O)C1CCC(C)C(C(C)C(O)C(C)C(=O)C(CC)C2OC3(C=CC(O)[C@@]4(CC[C@](C)(C5CC[C@@](O)(CC)C(C)O5)O4)O3)C(C)CC2C)O1 (stereo not given in full),6620 nM (active)
16,CCC(C=C[C@@H]1OC(=O)C=C[C@H]1C)=C[C@H](C)CC=CC(C)=C[C@@H](C)C(=O)[C@@H](C)[C@H](O)[C@@H](C)CC(C)=CC(=O)O,11 nM (active)
17,CC(C)C[C@H](NC(=O)CNC(=O)c1cc(Cl)ccc1Cl)B1OC(=O)CC(CC(=O)O)(C(=O)O)O1 (stereo not given in full),52.6 nM (active)
18,COc1cc2c(cc1OC)[C@@H]1C(=O)c3ccc4c(c3O[C@@H]1CO2)C=CC(C)(C)O4,5900 nM (active)
